We go through one compound from PubChem BioAssay AID602323 (The Scripps Research Institute Molecular Screening Center, 2012).

The experiment deals with 80kDa SH. Nature of the experiment: serine hydrolase inhibition in mouse brain membranes, late-stage follow-up, selectivity assay for DAGLb inhibitor project, biochemical, gel-based competitive ABPP, fluorescence, set 2 (AID 602323). Conditions: mouse brain membrane, at 1 µM, active compounds read high.

Structures are written as SMILES. Unmarked numbers belong to inactive results. How the calls were made is not given here.

With `O=C(N1CCCCC1Cc1ccccc1)n1cc(-c2ccc(-c3ccccc3)cc2)nn1` (stereo unspecified), the inhibition is 10%.
